Compound activity deposited in PubChem BioAssay by National Center for Advancing Translational Sciences (NCATS).
Pf growth 48h: inhibits P. falciparum growth in the first generation, 48 h | P. falciparum luciferase growth in erythrocytes, 48 h | Potency, µM (series often up to 28.7 µM), for the others: top-dose activity change, negative = inhibition, hits mostly inhibitors | 5.9% of 310,000 active; also: % is scaled to controls: 0 for no effect and ±100 for the full control effect
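Parasite viability was followed by luminescence of a genomically integrated firefly luciferase. Cultures held 0.1% parasitemia at 2% hematocrit (final), incubated under 5% CO2 at 37 C.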
Pf growth 96h: inhibits malaria parasite growth, 96 h; P. falciparum luciferase reporter growth, 96 h; Potency, µM (highest dose often 28.7 µM), inactives show top-dose activity change, negative = inhibition, most hits filed as inhibitors; 6.9% of 320,000 active; AID 504834; also: % is scaled to controls: 0 for no effect and ±100 for the full control effect
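P. falciparum expressing integrated firefly luciferase grown in erythrocytes (2% hematocrit, 0.05% parasitemia final) with compounds for 96 hours at 37 C, 5% CO2. Growth inhibition read as loss of luminescence after adding luciferase detection reagent.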
VACV mCherry inh: vaccinia inhibition (mCherry reporter); Vaccinia virus mCherry reporter infection, fluorescence; Potency, µM (doses to about 36.5 µM), without a hit: top-dose activity change, negative = inhibition, hits mostly inhibitors; 0.63% of 310,000 active; calls by dose curve; tested in A549 cells; also: % is scaled to controls: 0 for no effect and ±100 for the full control effect; nearly all actives have a fitted effect of over 35% in size
NS1 inh: influenza NS1 inhibition; AID 2326; Potency, µM (series often up to 46.1 µM), inactives show top-dose activity, positive = more growth; 0.4% of 270,000 active; calls by dose curve; also: actives are rising curves; nearly all actives have a fitted effect of over 50% in size
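Recovery from NS1-induced slow growth read by OD600 in budding yeast switched to galactose assay medium (pH 6.0, -URA) at 1:100 dilution. Compound 23 nl per well; the matching strain lacking NS1 serves as control.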
HCV inh: HCV inhibition; Huh7.5.1 HCVcc-Cre infection, luciferase reporter, 44 h; Potency, µM (series often up to 41.8 µM), for inactives: at the top dose activity change, negative = inhibition, hits mostly inhibitors; 3.4% of 340,000 active; AID 651820; also: % is scaled to controls: 0 for no effect and ±100 for the full control effect
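Compounds are dispensed onto cells plated 4 h earlier at 1,000 per well, with HCVcc-Cre virus (about 0.5 moi) added next. Following 44 h of culture, luminescent signal is measured for 15 sec after 15 min with substrate at room temperature.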
VACV Venus inh: inhibitors of vaccinia virus (Venus reporter); AID 720580; 0.46% of 330,000 active; Vaccinia virus Venus reporter expression, fluorescence; Potency, µM (highest dose often 36.5 µM), for the others: at the highest dose activity change, negative = inhibition, actives largely listed as inhibitors; calls by dose curve; tested in A549 cells; also: % is scaled to controls: 0 for no effect and ±100 for the full control effect; nearly all actives have a fitted effect of over 30% in size
Active calls of the source: *; i = inactive; ? = inconclusive; nt = not tested or not shown; [ ] = dose if it differs, or a comment. Most compounds without a hit are left out; they make up all but 11% or so of the library. Unless noted, calls follow the shape of the dose curve; as a rule, active = well fitted inhibition curve with a large enough effect; inconclusive = small, poorly fitted or top-dose-only effect, or another doubt; inactive = no such curve, though single readings can be large or run the other way. Potency is read from the fitted curve at half-maximal effect.

SMILES	Pf growth 48h	Pf growth 96h	VACV mCherry inh	NS1 inh	HCV inh	VACV Venus inh
Cc1ccc(NC(=O)CN(C)C(=O)c2ccc(NC(=O)CC3SC(N4CCCC4)=NC3=O)cc2)cc1 (configuration not stated)	-9%	?	i	nt	-9%	0%
CC(=O)c1sc2nc(=O)c(C)nn2c1C	13%	3.7µM*	i	1%	2%	-2%
CCOC(=O)C1=C(C)N=C2c3ccccc3C(=O)C2C1c1ccc(Cl)cc1 (configuration not stated)	10µM*	10µM*	-20%	21%	16µM*	-22%
Cc1cccc(C)c1NC(=O)CN(C)CC(=O)c1c(N)n(Cc2ccccc2)c(=O)n(C)c1=O	12µM*	-12%	nt	nt	?	nt
COc1ccc(NC(=O)CN2CCN(S(=O)(=O)N(C)C)CC2)cc1	4%	37%	nt	-1%	6%	nt
CCn1c(=O)n(CC)c2cc(N3CCCC3)c(NC(=O)c3ccccc3)cc21	-15%	?	?	-5%	?	-12%
O=[N+]([O-])c1ccc(C[n+]2ccccc2)cc1	?	?	-3%	nt	-22%	-17%
CCCCn1c(O)c(C(C)=NCCCn2ccnc2)c(=O)[nH]c1=O	21%	nt	nt	7%	9%	nt
COc1ccccc1NC(=O)Nc1ccc(Cc2ccncc2)cc1	20%	10%	-16%	-7%	-16%	-8%
COc1ccc(NC(=O)Nc2ccc(Cc3ccncc3)cc2)cc1OC	?	5.2µM*	?	20%	?	-25%
Cc1ccc(S(=O)(=O)N2CCN(c3nc(N(C)c4cc(Cl)ccc4O)nc4ccccc34)CC2)cc1	nt	nt	-15%	nt	nt	-17%
CCN1C(=O)[C@H]2[C@@H](c3ccc(C)cc3)N3C(=O)N(c4cccc(Cl)c4)C(=O)[C@@]3(CC(C)C)[C@H]2C1=O	?	8.3µM*	-30%	nt	-17%	-12%
O=C(CCCO)NNc1c2ccccc2nc2ccccc12	1.5µM*	1.3µM*	-22%[7.34 µM]	-3%	1µM*	-4%[7.34 µM]
Cc1cc(C)c(Cc2c(C)nc3c(C(=O)NCc4ccco4)cnn3c2C)c(C)c1	nt	12µM*	11%	12%	8.9µM*	-3%
O=C(c1nc2ccccn2c1CN1CCC(Cc2ccccc2)CC1)N1CCCC1	10µM*	-2%	-21%	2%	0%	-11%
CC(=O)N1CCN(c2ccccc2NC(=O)COc2ccccc2C)CC1	?	26%	nt	-2%	-14%	nt
COc1nc(N(c2ccccc2)c2ccccc2)nc(-n2ccnc2)n1	12µM*	?	-23%	-88%	?	-24%
CCC1SC(=Nc2cccc(C)c2)NC1=O (configuration not stated)	19%	10µM*	i	-2%	7%	-8%
CN(C)CCNC(=O)c1ccc2c(c1)N(Cc1c(F)cccc1Cl)C(=O)c1ccccc1S2	nt	nt	-7%	nt	nt	-25%
COc1ccc(Cl)cc1NC(=O)CCNS(=O)(=O)c1cccc2nonc12	27%	10µM*	-2%	8%	-13%	-4%
CNC(=S)N(CCc1c(C)[nH]c2ccccc12)Cc1cc(OC)c(OC)c(OC)c1	?	?	-15%	-12%	-15%	-15%
CC(=O)N1CCOc2ccc(S(=O)(=O)NCCc3ccccc3)cc21	10%	?	-26%	0%	-7%	-18%
O=C(O)CCn1cc(-c2ccc(F)cc2)nc1-c1ccncc1	-19%	68%	-14%	nt	13%	0%
COC(=O)CCc1c(C)[nH]c(=S)[nH]c1=O	7%	?	-11%	0%	-5%	-5%
C=CCOc1c(CNc2ncn[nH]2)cccc1OCC	-24%	9.3µM*	nt	1%	13%	0%
SMILES	Pf growth 48h	Pf growth 96h	VACV mCherry inh	NS1 inh	HCV inh	VACV Venus inh
CCN1CCN(c2nc3c(C)cccn3c(=O)c2/C=C(\C#N)S(=O)(=O)c2ccc(Cl)cc2)CC1	-10%	13%	nt	2%	19%	nt
O=C(O)C(Cc1ccccc1)Nc1ccc([N+](=O)[O-])cc1[N+](=O)[O-] (configuration not stated)	?	6.6µM*	-8%	-20%	2%	-14%
COc1ccc(NC(=O)CSCC(=O)N(C)Cc2ccc(Cl)c(Cl)c2)cc1	13µM*	?	nt	nt	?	nt
CCCC[C@]12Cc3c(ccc4ccccc34)C(O1)C1=C(O2)C(=O)c2ccccc2C1=O	1.5µM*	36%[5.75 µM]	nt	?	nt	nt
CCSc1nnc(NC(=O)CCNS(=O)(=O)c2cc(Br)cnc2N)s1	?	9.3µM*	nt	-7%	18%	nt
CCNS(=O)(=O)c1cc(Br)ccc1OC	-16%	16%	nt	5%	4%	nt
Nc1nnnn1/N=C/c1ccccc1	9%	37%	i	2%	12%	-12%
COCC(C)n1c(C)cc(C(=O)CSc2nnc(Nc3ccccc3F)s2)c1C (configuration not stated)	1.5µM*	0.59µM*	-19%	18%	?	-21%
CSc1nc2sc3c(c2c(=O)n1C)CCC3	2%	67%	nt	-13%	?	nt
CCCCNC(=S)N1CCn2cccc2C1c1cccnc1 (configuration not stated)	?	45%	i	nt	12%	-4%
O=C(OCc1c(-c2ccccc2)ncc2ccccc12)c1ccc(Cl)cc1Cl	?	?	i	nt	12%	-14%
Cc1csc(NC(=O)Cc2coc3cc(C)c(C(C)C)cc23)n1	nt	5%	nt	-33%	10µM*	-18%
O=C(CSc1nnc(CNC(=O)c2ccco2)o1)Nc1ccc(F)cc1F	12%	7%	i	5%	12%	-10%
Cc1ccc(N)c(C)c1	1%	?	i	nt	-24%	-12%
O=C(Nc1ccc(Cl)cn1)c1ccc(COCC(F)(F)C(F)F)o1	44%	nt	-18%	-11%	?	-1%
S=C(NCc1ccccc1)Nc1ccncc1	?	?	-21%	-10%	1.8µM*	-18%
Cc1ccccc1NC(=O)C1COc2ccccc2O1 (configuration not stated)	14%	53%	nt	1%	10%	nt
